In ChEMBL document CHEMBL3433997, “St. Jude Leishmania screening dataset” (2016):

Molecular target: Hexose transporter 1 (Plasmodium falciparum) (UniProt O97467)
Test: ST_JUDE_LEISH: Cytotoxicity at 2uM final concentration against transgenic Leishmania Mexicana promastigotes LmPfHT that are glucose transport deficient and complemented with the Plasmodium falciparum hexose transporter. Activity is measured by DNA content using SYBR green in vitro
Format: functional

Row | SMILES | inhibition [%]
1 | COc1ccc2c(=NN=Cc3ccccc3)cc(C)[nH]c2c1 | 11.5
2 | CCC(=O)Nc1ccc(Nc2nc(C)cc(N3CCCC3)n2)cc1 | 12.4
3 | O=C(Nc1cccc(-c2cccc(-c3nc4cc(F)ccc4[nH]3)c2)c1)Nc1ccc2c(c1)OCO2 | 4.87
4 | CN(C)CCNC(=O)NC1CN(c2ncnc3cc(-c4ccccc4)sc23)C1 | 4.29
5 | O=C(Nc1ccc(C(=O)Oc2ccc3ccccc3c2)cc1)N[C@@H](Cc1ccc(O)cc1)C(=O)NC1CCN(Cc2ccc(O)cc2)C1 (stereo not given in full) | -0.55
6 | CC(C)[C@H](NC(=O)c1ccc(O)c(-c2ccc(Cl)c(Cl)c2)c1)C(=O)NC1CCCCCC1 | 0.52
7 | CN(C)c1ccc(-c2ccc(C(=O)NC3CCN(Cc4cccc(C(F)(F)F)c4)CC3)s2)cc1 | 6.03
8 | Fc1ccc2nc(Nc3nc(-c4ccccn4)cs3)sc2c1 | 10.8
9 | Cc1nc(-c2ccc3c(c2)CCN(CCC2CCC(NC(=O)c4cc5cccc(Cl)c5[nH]4)CC2)CC3)no1 (stereo not given) | 7.07
10 | CCCNCc1ccc(-c2ccc(CN(CCOC)C(=O)c3cnc(C)cn3)cc2)nc1 | 0.25
11 | CC(C)c1ccc(NC(=O)NCCCC2CCCN(CCCCCNC(=O)/C=C/c3ccc(Cl)c(Cl)c3)C2)cc1 (stereo not given) | 2.49
12 | CC(C)C(=O)NC(NC(=S)Nc1ccc(Br)cc1)C(Cl)(Cl)Cl (stereo not given) | 2.18
13 | Cc1cc(C(=O)NCc2ccc(-c3c(C)noc3C)cc2)n(-c2ccccc2)n1 | 4.63
14 | C=C[C@H]1CN(CCCCCCC)CC[C@H]1CCN(C)c1ccnc2ccc(OC)cc12 | 2.44
15 | O=C(NCCCCN1CCN(c2cccc3ccccc23)CC1)c1ccc(NC(=O)c2ccc(Cl)cc2)cc1 | 2.81
16 | CCN(CC)CCCN(C(=O)Nc1c(Cl)cncc1Cl)c1nc(-c2ccc(F)cc2)cs1 | 2.42
17 | N=C(N)NN=Cc1ccccc1OCc1ccccc1Cl | 2.44
18 | O=C(Nc1ccc(Cl)cc1)Nc1ccc(-c2cccc(-c3nc4ccccc4[nH]3)c2)cc1 | 2.71
19 | CC(=O)c1cccc(NC(=O)NC2CCN(c3ccnc(Nc4ccc(F)cc4)n3)C2)c1 (stereo not given) | -0.93
20 | O=C(NCCNc1ccnc(Nc2ccc(F)cc2)n1)Nc1ccc2c(c1)OCO2 | 0.82

Row | SMILES | inhibition [%]
21 | O=C(NCc1cccc(F)c1)Nc1cccc(-c2ccc(-c3nc4cc(F)ccc4[nH]3)cc2)c1 | 3.53
22 | CCCCCCCCNCc1c(O)ccc2ccccc12 | 3.25
23 | Cc1cc(C(=O)CN2C(=O)NC3(CCCc4ccccc43)C2=O)c(C)n1Cc1ccco1 (stereo not given) | 0.08
24 | C[C@H](NC(=O)c1c(CN2CCC(N3CCCCC3=O)CC2)c(-c2cccs2)nc2ccccc12)C1CCCCC1 | 0.29
25 | O=c1[nH]ccc2nc(N[C@@H]3CCNC3)nc(Nc3ccc4c(c3)S(=O)(=O)CC4)c12 | 1.38
26 | CC(=O)c1ccc(NC(=O)CSc2nc(-c3ccccc3Cl)ns2)cc1 | 10.3
27 | CCCC[C@H](NC(=O)O[C@H](COc1ccc(OCc2ccccc2)cc1)C(C)(C)C)C(=O)C(=O)Nc1cc[nH]n1 | 3.22
28 | CCCC(CNCc1cccc(I)c1)CNc1cc(=O)c2ccccc2[nH]1 (stereo not given) | 2.83
29 | Cc1ccc(-n2cc(CNCCc3nc(C)c[nH]3)c(-c3ccc(F)cc3)n2)cc1 | 3.49
30 | O=S(=O)(NC1CCN(c2ccnc3ccccc23)C1)c1ccc(OC(F)(F)F)cc1 (stereo not given) | -0.51
31 | O=S(=O)(NCCN1CCCC1)c1ccc(-c2cccc(CNC3Cc4ccccc4C3)c2)s1 | 13.6
32 | CC(C)CNC(=O)c1ccc(-c2cccc(CN3CCC(N4CCCC4)CC3)c2)nc1 | 2.17
33 | Nc1c(Cl)cc(C(O)CNCCCCCOCCc2ccc3occc3c2)cc1Cl (stereo not given) | 3.64
34 | CS(=O)(=O)c1ccc(Nc2ncc(-c3ccc(S(C)(=O)=O)cc3)c(OCC(F)(F)F)n2)cc1 | 0.18
35 | Cc1[nH]c(C)c(-c2ccc(-c3ccc4c(c3)OCO4)nc2)c(=O)c1Br | 1.09
36 | CC(C)(C)c1cc(CN2CCN(Cc3ccccc3)CC2)cc(C(C)(C)C)c1O | 2.9
37 | COCCN1CCN(Cc2cccc(-c3ccc(-c4nc5ccccc5[nH]4)cc3)c2)CC1 | -3.13
38 | COc1ccc(NC(=O)c2ccc(-c3cccc(OCc4ccccc4)c3)cc2)cc1N1CCN(C)CC1 | 0.6
39 | O=C(NC(=S)Nc1cc(C(F)(F)F)cc(C(F)(F)F)c1)c1ccc(Cl)cc1 | -0.34
40 | O=C(Nc1cccc(OC2CCN(Cc3ccccc3)CC2)c1)c1ccc([N+](=O)[O-])cc1 | 4.94
